Measurements taken from PubChem BioAssay (Tox21).
Inconclusive results are not listed. Active and inactive are the calls of the source. Unless noted, calls come from the whole dose curve.

Tests used:
[1] = Nuclear factor erythroid 2-related factor 2/antioxidant responsive element (Nrf2/ARE) small molecule agonists: qHTS cell viability counter screen in human keratinocytes (AID 1919968; active = well fitted curve in the direction sought with a large enough effect in the repeat runs; an effect the other way counts as inactive or inconclusive; note: nearly all actives have a fitted effect of over 55% in size)
Procedure, shortened: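 Measured as CellTiter-Fluor fluorescence, this readout tracks cytotoxicity in the same wells as the ARE-luciferase screen. HaCaT reporter cells (1,500/well) received compounds after a 5 h pre-incubation and were exposed for 23 h.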

[2] = Nuclear factor erythroid 2-related factor 2/antioxidant responsive element (Nrf2/ARE) small molecule agonists: luciferase reporter gene qHTS assay in human keratinocytes (AID 1919969); note: nearly all actives have a fitted effect of over 35% in size; note: potency is the fitted concentration of half-maximal effect
[3] = target: Gonadotropin-releasing hormone receptor (Homo sapiens) (UniProt P30968); experiment: Human gonadotropin-releasing hormone receptor (GnRHR) small molecule agonists, calcium flux assay in GnRHR-HEK293 cells (AID 1920063); note: nearly all actives have a fitted effect of over 35% in size
Procedure, shortened: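 Fluorescence kinetics (480 nm excitation, 540 nm emission; 3 min, 1 s steps) report calcium mobilisation in human GnRHR-HEK293 cells in agonist mode. Dye incubation: 1 h, 37 C.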

[4] = target: KiSS-1 receptor (Homo sapiens) (UniProt Q969F8); experiment: Human kisspeptin (KISS1R) small molecule agonists, calcium flux assay in KISS1R-HEK293 cells (AID 1920064; active = well fitted curve in the direction sought with a large enough effect in the repeat runs; an effect the other way counts as inactive or inconclusive)
Procedure, shortened: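 Measures KISS1R agonism through calcium-sensitive dye fluorescence in stably transfected HEK293 cells, read for 3 min after pin-tool compound delivery; 15-point titrations in triplicate.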

[5] = G protein-coupled receptor (GPCR) small molecule agonists, calcium flux assay: HEK293 wild type cell line counter screen (AID 1920065)
Procedure, shortened: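 Readout: fluorescence at 480 nm excitation/540 nm emission, sampled at 1 s intervals for 3 min. Cells had been cultured 18 h, then dye-loaded 1 h at 37 C before compound or ATP addition.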

[6] = p53 small molecule agonists, cell-based qHTS assay with human liver microsomes (AID 1963577);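 note: p53 response element beta-lactamase reporter cells with liver microsomes plus NADPH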
Procedure, shortened: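 16 h, 37 C exposure of p53RE-bla cells to compounds with human liver microsomes and NADPH (0.5 mg/mL final each); detection via LiveBLAzer mixture, 2 h dark at room temperature.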

[7] = p53 small molecule agonists, cell-based qHTS assay with rat liver microsomes (AID 1963578)
Procedure, shortened: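 With rat liver microsomes and NADPH present (0.5 mg/mL final each), p53RE-bla cells are treated with compound for 16 h at 37 C. LiveBLAzer detection mixture is then applied for 2 h at room temperature in the dark.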

[8] = p53 small molecule agonists, cell-based qHTS assay with human liver microsomes: qHTS cell viability counter screen (AID 1963579); note: nearly all actives have a fitted effect of over 45% in size
Procedure, shortened: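 In this multiplexed counter screen, the reporter plates were subsequently treated with CellTiter-Glo so that cell viability, reflected by luminescence, could be recorded for p53RE-bla cells dosed 16 h with compounds under microsomal activation (HLM and NADPH).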

[9] = p53 small molecule agonists, cell-based qHTS assay with rat liver microsomes: qHTS cell viability counter screen (AID 1963580); note: nearly all actives have a fitted effect of over 45% in size
Procedure, shortened: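 In HCT-116 cells carrying a p53 response element-bla reporter, compounds were metabolically activated in situ by rat liver microsomes with NADPH over 16 h. Cell ATP content then served as the cytotoxicity measure.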

[10] = p53 small molecule agonists, cell-based qHTS assay: qHTS cell viability counter screen (AID 1963581); note: nearly all actives have a fitted effect of over 45% in size
Procedure, shortened: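 In the same plates used for the p53 bla reporter, HCT-116 cells given compounds for 16 h at 37 C received CellTiter-Glo; luminescence was recorded 30 min later at room temperature.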

[11] = p53 small molecule agonists, cell-based qHTS assay (AID 1963582; active = well fitted activation curve with a large enough effect in the signal ratio in the repeat runs, not every such curve was filed as active; the % refers to the signal ratio)
Procedure, shortened: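 Compounds are pin-transferred in DMSO onto p53RE-bla cells and incubated 16 h at 37 C. The B/G FRET beta-lactamase substrate is then applied for 2 h at RT and fluorescence recorded.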

[12] = target: 5-hydroxytryptamine receptor 2A (Homo sapiens) (UniProt P28223); experiment: 5-hydroxytryptamine receptor 2A (HTR2A) small molecule antagonists, cell-based qHTS assay (AID 1963586); note: nearly all actives have a fitted effect of over 45% in size
Procedure, shortened: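 Antagonist-mode intracellular calcium assay: DOI (4 nM) added after 5 min compound pre-incubation at room temperature to dye-loaded HTR2A-CHO cells. Fluorescence followed for 3 min, sampled every second.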

[13] = target: 5-hydroxytryptamine receptor 2A (Homo sapiens) (UniProt P28223); experiment: 5-hydroxytryptamine receptor 2A (HTR2A) small molecule agonists, cell-based qHTS assay (AID 1963587); note: nearly all actives have a fitted effect of over 30% in size
Procedure, shortened: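 HTR2A-CHO cells, plated 18 h at 37 C/5% CO2, dye-loaded 1 h at 37 C; compounds in DMSO added by pin tool (agonist mode). Intracellular calcium flux read as kinetic fluorescence on FDSS over 2 min at 1 s intervals.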

[14] = target: Muscarinic acetylcholine receptor M1 (Homo sapiens) (UniProt P11229); experiment: Cholinergic receptor muscarinic 1 (CHRM1) small molecule antagonists, cell-based qHTS assay (AID 1963588); note: nearly all actives have a fitted effect of over 40% in size
Procedure, shortened: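 CHRM1-CHO calcium-flux assay, antagonist mode. Cells were seeded 18 h, dye-loaded 1 h at 37 C and given compound for 5 min at RT, then acetylcholine was added at 50nM. FDSS fluorescence was read 3 min; 15 concentrations, three runs.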

[15] = target: Muscarinic acetylcholine receptor M1 (Homo sapiens) (UniProt P11229); experiment: Cholinergic receptor muscarinic 1 (CHRM1) small molecule agonists, cell-based qHTS assay (AID 1963589); note: nearly all actives have a fitted effect of over 35% in size
Procedure, shortened: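 Each compound was tested at 15 concentrations across three independent runs on dye-loaded CHO cells stably expressing human CHRM1, reading intracellular calcium fluorescence kinetically at 1 sec intervals.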

[16] = cAMP Responsive Elements (CRE) small molecule agonists, cell-based qHTS assay (AID 1963590)
Procedure, shortened: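 Cell line: CRE-bla HEK 293T; medium DMEM/10% dialyzed FBS/0.1 mM NEAA/1 mM pyruvate/25 mM HEPES; 3 h compound exposure; beta-lactamase FRET readout after 2 h substrate loading at RT.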

[17] = cAMP Responsive Elements (CRE) small molecule antagonists, cell-based qHTS assay (AID 1963591; active = well fitted inhibition curve with a large enough effect in the signal ratio in the repeat runs, not every such curve was filed as active; the % refers to the signal ratio)
Procedure, shortened: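 Inhibition of NKH477-driven (0.25 uM final) CRE-beta-lactamase signal in HEK293T cells, 3 h compound exposure at 37 °C, detected by FRET substrate fluorescence.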

[18] = target: Beta-2 adrenergic receptor (Homo sapiens) (UniProt P07550); experiment: Adrenergic beta2 receptor (ADRB2) small molecule antagonists, cell-based qHTS assay (AID 1963592); note: series mostly up to about 92 µM; nearly all actives have a fitted effect of over 50% in size
Procedure, shortened: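 Cells (CHO, stable ADRB2 overexpression) incubated 18-20hr at 37C; compounds added from DMSO; agonist mix (1nM isoproterenol, 100uM IBMX, 25uM Ro-20-1724) added; 0.5hr RT; d2-cAMP and anti-cAMP-cryptate added; 1hr RT; 665/615 nm read.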

[19] = target: D(2) dopamine receptor (Homo sapiens) (UniProt P14416); experiment: Dopamine D2 receptor (DRD2) small molecule agonists, cell-based qHTS assay (AID 1963594); note: nearly all actives have a fitted effect of over 35% in size; note: potency is the fitted concentration of half-maximal effect
Procedure, shortened: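 HEK293 cells stably expressing DRD2 were cultured 24 h at 37 C, then given Ro20-1724 (0.1 mM final) and compounds for 10 min at room temperature. NKH477 (200nM) was then added for 30 min. cAMP was read by HTRF.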

[20] = target: D(2) dopamine receptor (Homo sapiens) (UniProt P14416); experiment: Dopamine D2 receptor (DRD2) small molecule antagonists, cell-based qHTS assay (AID 1963595; active = well fitted inhibition curve with a large enough effect in the signal ratio in the repeat runs, with a control signal flat; the % refers to the signal ratio)
Procedure, shortened: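 Readout: HTRF cAMP, cAMP-d2 competing with cellular cAMP for anti-cAMP cryptate, read after 1 h. Cells: DRD2-HEK293. Conditions: 0.1 mM Ro20-1724, 12 nM quinpirole, 200 nM NKH477, 30 min RT.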

Measured: Potency

Beta-2 adrenergic receptor (Homo sapiens), sequence (P07550 whole entry, looked up): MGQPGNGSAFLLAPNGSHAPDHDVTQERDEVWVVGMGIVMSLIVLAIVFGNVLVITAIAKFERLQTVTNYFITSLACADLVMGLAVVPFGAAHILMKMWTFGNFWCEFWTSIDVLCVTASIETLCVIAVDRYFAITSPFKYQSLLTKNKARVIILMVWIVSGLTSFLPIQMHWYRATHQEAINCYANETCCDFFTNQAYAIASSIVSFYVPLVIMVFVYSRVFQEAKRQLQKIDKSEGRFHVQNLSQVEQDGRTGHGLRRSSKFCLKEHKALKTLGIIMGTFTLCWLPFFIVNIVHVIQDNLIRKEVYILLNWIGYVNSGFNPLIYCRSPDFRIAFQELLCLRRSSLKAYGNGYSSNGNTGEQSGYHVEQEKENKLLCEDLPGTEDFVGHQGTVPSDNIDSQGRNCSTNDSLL
D(2) dopamine receptor (Homo sapiens), sequence (P14416 whole entry, looked up): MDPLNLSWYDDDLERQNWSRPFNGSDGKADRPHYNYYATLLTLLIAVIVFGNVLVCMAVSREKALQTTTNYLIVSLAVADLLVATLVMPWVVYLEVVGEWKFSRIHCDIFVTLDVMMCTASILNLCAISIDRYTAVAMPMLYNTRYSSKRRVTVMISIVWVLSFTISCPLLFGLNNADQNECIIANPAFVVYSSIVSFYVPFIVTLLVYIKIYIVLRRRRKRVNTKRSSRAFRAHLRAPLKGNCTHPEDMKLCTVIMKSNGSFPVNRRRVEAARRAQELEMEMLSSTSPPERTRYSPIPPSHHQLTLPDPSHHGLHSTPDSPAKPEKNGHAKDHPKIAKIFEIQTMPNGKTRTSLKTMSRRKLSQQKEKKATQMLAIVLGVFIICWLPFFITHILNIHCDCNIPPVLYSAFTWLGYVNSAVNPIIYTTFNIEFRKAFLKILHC
Gonadotropin-releasing hormone receptor (Homo sapiens), sequence (P30968 whole entry, looked up): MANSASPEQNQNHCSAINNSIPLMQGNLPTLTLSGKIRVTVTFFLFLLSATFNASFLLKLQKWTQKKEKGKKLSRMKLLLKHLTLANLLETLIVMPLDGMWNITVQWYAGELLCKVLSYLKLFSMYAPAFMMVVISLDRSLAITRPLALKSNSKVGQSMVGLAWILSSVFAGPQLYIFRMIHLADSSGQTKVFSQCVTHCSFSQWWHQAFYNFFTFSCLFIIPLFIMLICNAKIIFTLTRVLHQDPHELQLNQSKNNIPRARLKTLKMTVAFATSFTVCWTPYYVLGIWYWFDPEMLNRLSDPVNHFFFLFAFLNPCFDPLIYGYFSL
5-hydroxytryptamine receptor 2A (Homo sapiens), sequence (P28223 whole entry, looked up): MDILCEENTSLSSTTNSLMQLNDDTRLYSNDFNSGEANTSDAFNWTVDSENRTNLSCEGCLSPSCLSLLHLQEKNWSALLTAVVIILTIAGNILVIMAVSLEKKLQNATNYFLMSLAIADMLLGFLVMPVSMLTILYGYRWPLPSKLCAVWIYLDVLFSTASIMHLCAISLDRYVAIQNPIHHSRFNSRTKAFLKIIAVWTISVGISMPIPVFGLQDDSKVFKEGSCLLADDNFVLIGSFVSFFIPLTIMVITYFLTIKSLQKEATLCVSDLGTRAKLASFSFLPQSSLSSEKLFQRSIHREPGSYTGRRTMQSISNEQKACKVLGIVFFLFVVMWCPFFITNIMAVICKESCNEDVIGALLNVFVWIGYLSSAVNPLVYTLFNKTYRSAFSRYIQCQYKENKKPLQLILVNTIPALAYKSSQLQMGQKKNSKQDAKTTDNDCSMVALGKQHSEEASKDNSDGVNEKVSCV
Muscarinic acetylcholine receptor M1 (Homo sapiens), sequence (P11229 whole entry, looked up): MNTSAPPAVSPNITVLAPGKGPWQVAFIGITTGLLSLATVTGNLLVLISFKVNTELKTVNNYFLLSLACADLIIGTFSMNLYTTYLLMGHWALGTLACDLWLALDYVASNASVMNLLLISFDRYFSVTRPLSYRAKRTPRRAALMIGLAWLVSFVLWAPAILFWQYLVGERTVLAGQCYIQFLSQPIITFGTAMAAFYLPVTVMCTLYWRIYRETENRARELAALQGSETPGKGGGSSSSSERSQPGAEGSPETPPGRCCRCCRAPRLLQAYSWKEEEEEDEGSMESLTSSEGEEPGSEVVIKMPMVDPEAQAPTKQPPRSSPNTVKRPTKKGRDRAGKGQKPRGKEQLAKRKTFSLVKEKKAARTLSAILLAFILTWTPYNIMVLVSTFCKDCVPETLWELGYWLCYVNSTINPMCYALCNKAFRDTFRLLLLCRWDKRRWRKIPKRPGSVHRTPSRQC
KiSS-1 receptor (Homo sapiens), sequence (Q969F8 whole entry, looked up): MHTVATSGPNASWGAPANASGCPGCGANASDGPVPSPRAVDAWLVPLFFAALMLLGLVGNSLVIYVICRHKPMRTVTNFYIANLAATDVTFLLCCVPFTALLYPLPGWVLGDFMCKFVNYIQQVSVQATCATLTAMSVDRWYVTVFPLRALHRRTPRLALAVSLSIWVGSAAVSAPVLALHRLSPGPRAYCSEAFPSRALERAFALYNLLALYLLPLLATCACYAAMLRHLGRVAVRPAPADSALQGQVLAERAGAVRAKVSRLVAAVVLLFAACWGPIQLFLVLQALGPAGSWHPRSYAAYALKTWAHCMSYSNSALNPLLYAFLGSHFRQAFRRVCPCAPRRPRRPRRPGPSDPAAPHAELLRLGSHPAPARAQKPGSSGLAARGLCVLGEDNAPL

CN=C(NC#N)NCCSCc1csc(N=C(N)N)n1
active: [19] 19.9 µM
inactive: all other assays above

COCCOC(=O)C1=C(C)NC(C)=C(C(=O)OC/C=C/c2ccccc2)C1c1cccc([N+](=O)[O-])c1 (stereo not drawn)
inactive: all assays above

COc1cc(C(=O)NCCCCCC(=O)O)cc(OC)c1OC
not listed: [19]
inactive: all other assays above

Oc1cc(O)c(Cl)cc1Cl
active: [2] 55.8 µM
inactive: all other assays above

CN(C)C(=O)Nc1ccc(Oc2ccc(Cl)cc2)cc1
inactive: all assays above

OCCC(O)CO (stereo not drawn)
inactive: all assays above

Nc1ccc(F)c([N+](=O)[O-])c1
inactive: all assays above

CC(=O)c1cnccn1
inactive: all assays above

CCC(C)(CCC(C)C)C(=O)[O][Sn]([CH3])([CH3])[O]C(=O)C(C)(CC)CCC(C)C (stereo not drawn)
active: [2] 30.6 µM
not listed: [19]
inactive: all other assays above

CC(=O)C1C(=O)C=C(C)OC1=O (stereo not drawn)
inactive: all assays above

CCCCCCCCCCCCCCCCC(=O)O
inactive: all assays above

CCCCCCC(O)CCOC(C)=O (stereo not drawn)
inactive: all assays above

CC(C)=CCC/C(C)=C\C#N
inactive: all assays above
